From PubChem BioAssay
Most compounds without a hit are left out; they make up all but 19% or so of the library.
S-ASM inh = blocks human secretory acid sphingomyelinase | 340,000 compounds, 0.006% hits | P17405 | Potency, µM (series often up to 57.5 µM), without a hit: at the top dose activity change, negative = inhibition, actives largely listed as inhibitors | placental ASM, HMU-PC fluorogenic substrate, 60 min; further: potency means the concentration at half of the fitted maximal effect
Target sequence (P17405 47-631 limits assumed): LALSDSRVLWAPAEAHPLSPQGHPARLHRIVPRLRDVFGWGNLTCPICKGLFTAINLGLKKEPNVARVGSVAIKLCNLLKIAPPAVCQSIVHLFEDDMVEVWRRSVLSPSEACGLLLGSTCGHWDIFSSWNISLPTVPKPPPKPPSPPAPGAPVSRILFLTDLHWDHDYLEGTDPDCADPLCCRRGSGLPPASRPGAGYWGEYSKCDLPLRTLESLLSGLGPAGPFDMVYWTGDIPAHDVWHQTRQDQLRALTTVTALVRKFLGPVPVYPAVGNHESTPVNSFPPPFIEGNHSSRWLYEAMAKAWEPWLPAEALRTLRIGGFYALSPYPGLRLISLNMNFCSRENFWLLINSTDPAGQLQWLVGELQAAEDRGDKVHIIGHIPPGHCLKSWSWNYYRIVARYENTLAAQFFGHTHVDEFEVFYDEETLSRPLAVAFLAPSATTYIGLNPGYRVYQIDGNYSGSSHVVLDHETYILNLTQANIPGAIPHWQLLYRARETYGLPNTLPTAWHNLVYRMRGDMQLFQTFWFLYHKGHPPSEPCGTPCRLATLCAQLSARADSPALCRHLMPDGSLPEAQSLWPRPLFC
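HMU-PC0 cleavage (9 uM final) by human placental ASM, 60 min at 37 °C following 10 min compound exposure at RT; stopped at pH 10, fluorescence Ex 386/Em 447 nm.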
IL-1B inflam inh = inflammasome signaling inhibition, IL-1 beta readout | THP-1 LPS/ATP IL-1B secretion, AlphaLISA, 16 h; stronger effect = lower value | activity change, % at 57.5 µM | 360,000 compounds, 4.7% hits | AID 743279; in the data active means activity change below about -50%; inconclusive means mostly about -30% to -49%; further: on the % scale 0 is the no-effect control and ±100 the full control effect
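Secreted IL-1B measured by AlphaLISA bead assay after 16 h compound exposure of THP-1 cells; compounds (final up to 57.5 uM) added 1 h before LPS (250 ng/mL) and ATP (1.25 mM) stimulation; lower signal means less secretion.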
TDP1 cell noCPT = qHTS for Inhibitors of human tyrosyl-DNA phosphodiesterase 1 (TDP1): qHTS in cells in absence of CPT. AID 686978, 2013. Potency, µM (top dose mostly 46.2 µM), for the others: at the highest dose activity change, negative = growth inhibition, most hits filed as inhibitors. 420,000 compounds, 15% hits. DT40 Tdp1-/- hTDP1 cells, no CPT, ATP luminescence, 48 h; further: potency means the concentration at half of the fitted maximal effect; on the % scale 0 is the no-effect control and ±100 the full control effect; nearly all actives have a fitted effect of over 55% in size
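Chicken DT40 Tdp1-/- cells complemented with human TDP1, screened without camptothecin (DMSO vehicle only), 400 cells/well. Compounds pin-transferred, cells incubated at 37 °C for at least 48 hr. Growth read as ATP-dependent luminescence (CellTiter-Glo, 30 min at RT).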
TDP1 cell CPT = DT40-hTDP1 cell growth loss with CPT; chicken DT40 Tdp1-/-;hTDP1 cells + 20 nM CPT, ATP luminescence, 48 h; Potency, µM (doses to about 46.2 µM), for the others: at the highest dose activity change, negative = growth inhibition, most hits filed as inhibitors; AID 686979; 420,000 compounds, 12% hits; further: potency means the concentration at half of the fitted maximal effect; on the % scale 0 is the no-effect control and ±100 the full control effect; nearly all actives have a fitted effect of over 55% in size
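Chicken DT40 Tdp1-/- cells complemented with human TDP1, 400 cells/well, exposed to compounds plus 20 nM camptothecin for at least 48 h at 37 C; viability read as ATP content by CellTiter-Glo luminescence.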
HepG2 viability = HepG2 cytotoxicity, counter-screen for TGF-b inhibitors; HepG2 CAGA-GFP viability, ATP luminescence, 18 h; AID 588856; Potency, µM (highest dose often 46.1 µM), for inactives: at the highest dose activity change, negative = cytotoxicity, actives largely listed as cytotoxic; 410,000 compounds, 0.76% hits; further: potency means the concentration at half of the fitted maximal effect
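HepG2 CAGA-GFP cells (1000/well, DMEM with 1% FBS) received compound, then TGF-beta at 500 pg/mL final, and were incubated 18 hours at 37 degrees C. Viability was read by CellTiter-Glo luminescence. Media-only wells were set as complete cell-killing and DMSO as no toxicity.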
TGFb inhibitor = blocks TGF-b signaling; HepG2 CAGA-GFP TGF-b/SMAD3 reporter, GFP fluorescence, 18 h; TGF-beta stimulated, 500 pg/mL final; Potency, µM (titrated, usually from 46.1 µM), without a hit: at the highest dose activity, negative = inhibition, usual class: inhibitors; 410,000 compounds, 1.2% hits; AID 588855; further: potency means the concentration at half of the fitted maximal effect; on the % scale 0 is the no-effect control and ±100 the full control effect; nearly all actives have a fitted effect of over 65% in size
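TGF-beta reporter screen: HEPG2 CAGA-GFP, 1% FBS, 500 pg/mL TGF-beta final, 18 h; per-cell GFP summed per well; curves fitted and categorized by class.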
The depositor's hits bear a star; i = inactive; ? = inconclusive; · = not tested or not shown; [ ] = dose if it differs, or a comment. Unless noted, the call rests on the fitted dose curve; in most records, active means well fitted curve in the direction sought with a large enough effect; inconclusive means small, poorly fitted or top-dose-only effect, or another doubt; inactive means no such curve, though single readings can be large; an effect the other way counts as inactive or inconclusive.

SMILES | S-ASM inh | IL-1B inflam inh | TDP1 cell noCPT | TDP1 cell CPT | HepG2 viability | TGFb inhibitor
Cc1ccc(Cn2c(/C=C/c3ccco3)nc3ccccc32)cc1 | 4% | -105* | 15µM* | ? | -1% | -2%
C=C1C(=C/C=C2\CCC[C@]3(C)[C@@H]([C@H](C)/C=C/[C@@H](O)C4CC4)CC[C@@H]23)C[C@@H](O)C[C@@H]1O | · | · | 27µM* | 24µM* | · | ·
CN(C(=O)COC(=O)c1cnc(Cl)c(Cl)c1)C1CCS(=O)(=O)C1 (stereo not drawn) | 4% | -86* | -25% | -25% | -3% | -7%
CCOc1ccc(-c2cccc(NS(=O)(=O)c3cc([N+](=O)[O-])ccc3Cl)c2)nn1 | -14% | -23 | -23% | -10% | -14% | ?
COc1cc(/C=N/Nc2nc(Nc3ccc(C)cc3)nc(-n3nc(C)cc3C)n2)cc(OC)c1OC | ? | 4 | 2.9µM* | 4.6µM* | -55% | ?
Cc1ccc2[nH]c(=O)c(CN(CC3CCCO3)C(=O)c3cccs3)cc2c1 (stereo not drawn) | -2% | -8 | -11% | -2% | 7% | 8%
CC1(C)CC2(C)OC2C2(C1)N=NC(=Nc1ccccc1)O2 (stereo not drawn) | · | -99* | 4.1µM* | 4.1µM* | -69% | 2.8µM*
O=C(NCc1ccc(Cl)c(Cl)c1)c1cc(C2CCCCN2C(=O)c2ccccn2)on1 (stereo not drawn) | · | 0 | 18µM* | 10µM* | -14% | -14%
O=C(CCc1nnc(-c2ccc(-c3ccccc3)cc2)o1)NCCc1ccccn1 | 3% | 8 | ? | ? | -3% | -2%
Cc1nc2cccnc2n1-c1cccc(C(=O)N2CCN(c3ccc(Cl)cc3)CC2)c1 | · | · | 2.6µM* | 5.8µM* | -41% | 0%
Cc1nc2sccn2c1CN1Cc2ccccc2OC(c2ccccc2F)C1 (stereo not drawn) | · | · | 18µM* | 6%[9.04 µM] | · | ·
Cc1ccc(C)c(S(=O)(=O)NCc2ccc(C(=O)N3CCN(C)CC3)cc2)c1 | 3% | 54 | -12% | -22% | -18% | 16%
CN(C)CC(=O)N1c2ccccc2Sc2ccc(Cl)cc21 | 3% | -12 | -15% | -20% | -13% | 1%
Cc1cc(=O)n2nc(N3CCC(C(=O)NCc4cccc(Br)c4)CC3)sc2n1 | -3% | 11 | 17% | 0% | 6% | 7%
CC(C)(C)OC(=O)NCCc1nnc(SCC(=O)c2ccc(Cl)cc2)o1 | -3% | -17 | ? | 23µM* | -32% | -6%
CCc1ccc(NC(=O)C2C3CCC(O3)C2C(=O)O)cc1 (stereo not drawn) | 3% | 0 | -16% | -1% | -5% | -8%
C[C@@H]1CN([C@H](C)CO)C(=O)c2cc(NC(=O)Nc3ccc4c(c3)OCO4)ccc2O[C@H]1CN(C)Cc1ccncc1 | -4% | 0 | -19% | 5% | 1% | 5%
Cc1ccc(-c2csc3ncnc(Cl)c23)cc1 | -2% | -30 | ? | -28% | -18% | -5%
COc1ccc(C2CC(=O)c3c([nH]c(C(=O)OCc4ccccc4)c3C)C2)cc1 (stereo not drawn) | · | · | ? | 12µM* | -1% | 0%
COc1ccc(CN2CCCC(n3cc(C(=O)N4CCCCC4)nn3)C2)c(OC)c1C (stereo not drawn) | · | · | -18% | 11%[9.04 µM] | · | ·
COc1cc(OC)cc(-c2c(C#Cc3ccsc3)c3cc(-c4ccc5cc[nH]c5c4)ccc3n2C)c1 | 68% | 23 | ? | ? | 0% | 6%
CCCOc1ccccc1OCC(=O)N1CCN(S(=O)(=O)c2ccc(Cl)cc2)CC1 | 1% | -3 | -13% | -26% | -17% | ?
O=C(NNC(=O)c1cnccn1)c1ccc(Cl)c(Cl)c1 | -2% | 166 | 3.7µM* | 7.3µM* | -3% | -9%
CCOc1ccccc1CNc1ccc(O)cc1 | -3% | 38 | ? | 16µM* | -78% | 16µM*
COc1ccc(-c2cc(Cl)cc3c(=O)c4ccccc4n(C)c23)cc1F | i | -12 | 21µM* | 18µM* | 12% | -8%
SMILES | S-ASM inh | IL-1B inflam inh | TDP1 cell noCPT | TDP1 cell CPT | HepG2 viability | TGFb inhibitor
COc1ccc2c(c1)c(=O)c(C(=O)c1ccccc1)cn2CC(=O)Nc1ccc2c(c1)OCO2 | · | · | -4% | ? | -4% | -1%
CC1=C(C(=O)Nc2ccc(C)cc2C)C(c2ccc(C(=O)O)cc2)n2nc(SCc3ccccc3)nc2N1 (stereo not drawn) | · | · | -3% | -3% | -14% | 1%
COc1ccc(C(O)c2nc(-c3ccncc3)cs2)cc1 (stereo not drawn) | · | 46 | 10µM* | 18µM* | -12% | -12%
CN(CC(=O)Nc1ccccc1Cl)S(=O)(=O)c1ccc(C(=O)N2CCOCC2)s1 | · | · | ? | 15µM* | -27% | -15%
O=C(Nc1ccn(CCCNCc2cccc3ccccc23)c(=O)n1)OCc1ccccc1 | · | -62* | ? | ? | -55% | ?
Cn1c(O)c(N=NC(=O)CNC(=O)c2ccccc2)c2ccccc21 | -1% | -9 | 8% | 8% | 3% | -28%
COc1ccc(C(CNC(=O)COc2ccccc2C)N2CCCCC2)cc1 (stereo not drawn) | -1% | -6 | 16µM* | 21µM* | -19% | -9%
CC(O)(c1cccc(F)c1)c1nc(-c2ccc3ccccc3c2)cs1 (stereo not drawn) | · | 0 | 23µM* | 13µM* | -32% | ?
COc1ccc(-c2csc(NC(=O)CN3C(=O)NC4(CCCC4)C3=O)n2)c(OC)c1 | -1% | ? | ? | ? | 0% | 0%
N=c1sccn1CC(=O)Nc1cccc(Oc2ccccc2)c1 | -4% | -22 | 22µM* | ? | -47% | ?
CN(c1ccccc1)S(=O)(=O)c1cccc(C(=O)N2CCCCCC2)c1 | 2% | -1 | 21µM* | 16µM* | -13% | -13%
Cc1ccc(C(=O)Nc2ccccc2N2CCCCC2)cc1S(=O)(=O)N1CCOCC1 | · | -9 | ? | ? | -10% | -4%
O=C(O)CCCn1cc(NC(=O)COc2ccccc2F)cn1 | 2% | 4 | 0% | -6% | 7% | 7%
